In PubChem BioAssay (NCATS):
Inconclusive results are not listed. Activity calls are given as the source filed them. Calls follow the shape of the dose curve; as a rule, active = well fitted curve in the direction sought with a large enough effect; inconclusive = small, poorly fitted or top-dose-only effect, or another doubt; inactive = no such curve, though single readings can be large; an effect the other way counts as inactive or inconclusive.

Experiments:
[1] = biological target: Glutathione peroxidase 1 (Homo sapiens) (UniProt P07203); assay: Primary qHTS Assay for Inhibitors of Recombinant Selenoprotein Glutathione Peroxidase 1 (GPX1) (AID 1845191); also: nearly all actives have a fitted effect of over 65% in size; also: potency is read from the fitted curve at half-maximal effect; as to activity, negative = inhibition: % is scaled to controls: 0 for no effect and ±100 for the full control effect
Method in brief: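 NADPH consumption tracked by fluorescence at 340/450 nm between t=0 and t=15 min, room temperature. Final mix: 10 nM GPX1, 100 nM glutathione reductase, 1 mM GSH, 0.5 mM NADPH, 0.5 mM cumene hydroperoxide, 0.01% BSA; 30 min compound–enzyme preincubation.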

[2] = biological target: Phospholipid hydroperoxide glutathione peroxidase GPX4 (Homo sapiens) (UniProt P36969); assay: Primary qHTS Assay for Inhibitors of Recombinant Selenoprotein Glutathione Peroxidase 4 (GPX4) (AID 1845192); also: nearly all actives have a fitted effect of over 65% in size; also: potency is read from the fitted curve at half-maximal effect; as to activity change, negative = inhibition: series mostly up to about 50 µM; % is scaled to controls: 0 for no effect and ±100 for the full control effect
Method in brief: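 NADPH consumption followed by fluorescence at 340/450 nm, t=0 and after 15 min at room temperature. Reaction started with cumene hydroperoxide (0.5 mM final) after 30 min compound–GPX4 preincubation; final 200 nM GPX4, 100 nM GR, 1 mM GSH, 0.5 mM NADPH.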

[3] = biological target: Luciferin 4-monooxygenase (Photinus pyralis) (UniProt P08659); assay: Primary firefly luciferase (FLuc) qHTS assay for identification of artifact compounds. (AID 1845220); also: nearly all actives have a fitted effect of over 60% in size;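 as to activity change, negative = inhibition: series mostly up to about 54 µM; plate controls were DMSO vehicle for no effect and no enzyme for full effect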
Method in brief: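 FLuc 10 nM; luciferin 10 uM; ATP 10 uM; Tris-acetate pH 7.6, Mg-acetate 10 mM; 15 min RT preincubation; 5 min reaction; luminescence.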

[4] = Primary fluorescence-based thiol-reactive (MSTI) qHTS assay for identification of artifact compounds. (AID 1845221); also: nearly all actives have a fitted effect of over 65% in size; also: potency is read from the fitted curve at half-maximal effect;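 as to activity change, negative = thiol reactive: series mostly up to about 54 µM; thiol-reactive compounds lower the probe fluorescence signal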
Method in brief: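 In PBS pH 7.4 with 2% DMSO, each compound met 4 uM MSTI for one hour at ambient temperature, shielded from light, before fluorescence detection.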

[5] = tested on: Nanoluciferase (engineered Oplophorus gracilirostris luciferase); assay: Primary Nanoluciferase (NLuc) qHTS assay for identification of artifact compounds. (AID 1845222);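 also: NLuc secreted into diluted conditioned medium of S16 cells; series mostly up to about 54 µM; 0% = DMSO and -100% = no enzyme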
Method in brief: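 NLuc from S16 cell medium (1:55) plus test compounds, 15 min, room temperature. Luminescence after Nano-Glo (1:100) addition, 5 min.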

[6] = Primary redox qHTS assay for identification of artifact compounds. (AID 1845223);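 also: 0% = DMSO and 100% = reference compound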
Method in brief: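 Redox-cycling detection via DTT (250 uM final) oxidation coupled to Amplex Red (25 uM)/HRP (250 mU/mL) in HBSS. 15 min preincubation plus 30 min after DTT, room temperature. Ex/Em 525/598 nm; 4-parameter Hill fit against DMSO and 10 uM DA3003.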

Chain of Glutathione peroxidase 1 (Homo sapiens) (P07203 whole entry, looked up): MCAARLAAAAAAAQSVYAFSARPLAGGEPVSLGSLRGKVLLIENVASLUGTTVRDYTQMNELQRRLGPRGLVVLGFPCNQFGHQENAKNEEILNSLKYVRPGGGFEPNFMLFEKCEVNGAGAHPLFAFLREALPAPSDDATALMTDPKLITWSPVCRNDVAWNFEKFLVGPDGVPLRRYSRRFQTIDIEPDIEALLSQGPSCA
Chain of Phospholipid hydroperoxide glutathione peroxidase GPX4 (Homo sapiens) (P36969 whole entry, looked up): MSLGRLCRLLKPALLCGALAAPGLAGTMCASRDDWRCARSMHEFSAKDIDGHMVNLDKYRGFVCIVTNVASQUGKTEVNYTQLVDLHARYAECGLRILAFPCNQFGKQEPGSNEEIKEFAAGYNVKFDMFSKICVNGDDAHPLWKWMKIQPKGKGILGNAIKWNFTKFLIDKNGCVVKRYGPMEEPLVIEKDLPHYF

COc1c2c(nc3occc13)C(CC=C(C)C)(OC)C(O)CC2 (stereo not given)
inactive: Potency [1] | Potency [2] | Potency [3] | Potency [4] | Potency [5] | Potency [6]

Cc1ccc(NC(=O)N2CCN(c3nc(N)nc4sc(-c5cccnc5)nc34)CC2)cc1
active: Potency [1] 14.3 µM | Potency [2] 2.55 µM
inactive: Potency [3] | Potency [4] | Potency [5] | Potency [6]

CCn1c(=O)c(-c2ccc(Cl)cc2Cl)cc2cnc(Nc3ccc(N4CCNCC4)c(F)c3)nc21
inactive: Potency [1] | Potency [2] | Potency [3] | Potency [4] | Potency [5] | Potency [6]

O=C(N[C@H]1CCC[C@H](CO)C1)C1CCN(c2nc3cc(Cl)c(-c4ccc(Cl)cc4)cc3o2)CC1
inactive: Potency [1] | Potency [2] | Potency [3] | Potency [4] | Potency [5] | Potency [6]

CC1(C)CN(C(=O)c2ccc(-c3cccc4nc(NC(=O)C5CC5)nn34)cc2)C1
inactive: Potency [1] | Potency [2] | Potency [3] | Potency [4] | Potency [5] | Potency [6]

Cc1[nH]c2ccccc2c1CCNC(=O)c1cccs1
active: Potency [4] 8.44 µM
inactive: Potency [1] | Potency [2] | Potency [3] | Potency [5] | Potency [6]

O=C(COc1ccc(C(=O)c2ccccc2)cc1)NC1CCN(Cc2ccccc2)CC1
inactive: Potency [1] | Potency [2] | Potency [3] | Potency [4] | Potency [5] | Potency [6]

CCC(C)c1ccc(NC(=O)Cn2cnc3c2c(=O)n(C)c(=O)n3C)cc1 (stereo not given)
inactive: Potency [1] | Potency [2] | Potency [3] | Potency [4] | Potency [5] | Potency [6]

O=C(O)c1ccc(S(=O)(=O)N(Cc2ccc(OC(F)(F)F)cc2)c2ncc(C(F)(F)F)cc2Cl)cc1
inactive: Potency [1] | Potency [2] | Potency [3] | Potency [4] | Potency [5] | Potency [6]

COc1cc(/C=C2\CC[C@H]3COC[C@@H](c4cc(F)c(F)c(F)c4)N3C2=O)ccc1-n1cnc(C)c1
inactive: Potency [1] | Potency [2] | Potency [3] | Potency [4] | Potency [5] | Potency [6]

CCCc1ccc(OCC(=O)N(Cc2nc(-c3cccnc3)no2)C(C)C)cc1
inactive: Potency [1] | Potency [2] | Potency [3] | Potency [4] | Potency [5] | Potency [6]

COC1=CC(=O)O/C1=C(/OC)[C@@H]1O[C@H]1c1ccccc1
inactive: Potency [1] | Potency [2] | Potency [3] | Potency [4] | Potency [5] | Potency [6]

C=C1C(=O)OC2/C=C(\COC(C)=O)CC/C=C(\C=O)CC(OC(=O)CC(C)C)C12 (stereo not given)
inactive: Potency [1] | Potency [2] | Potency [3] | Potency [4] | Potency [5] | Potency [6]

CN(c1ccc(NC(=O)Nc2ccccc2)cc1)S(=O)(=O)c1cnn(-c2ccc(F)cc2)c1
inactive: Potency [1] | Potency [2] | Potency [3] | Potency [4] | Potency [5] | Potency [6]

C=C(C)C(=O)O[C@H]1C[C@@](C)(O)C2(O)CCC(C)(/C=C3/OC(=O)C(COC)=C31)O2 (stereo not given in full)
inactive: Potency [1] | Potency [2] | Potency [3] | Potency [4] | Potency [5] | Potency [6]

CCN1CCN(Cc2ccc(C(=O)Nc3ccc(C)c(Oc4ccc5c(c4)CC(=O)N5)c3)cc2C(F)(F)F)CC1
inactive: Potency [1] | Potency [2] | Potency [3] | Potency [4] | Potency [5] | Potency [6]

Cc1ccccc1C(C(=O)NC1CCCCC1)N(C(=O)Cn1cnc2ccccc21)c1cccc(F)c1 (stereo not given)
inactive: Potency [1] | Potency [2] | Potency [3] | Potency [4] | Potency [5] | Potency [6]

C[C@@H]1O[C@@H](O[C@H]2[C@H](OC(=O)[C@]34CCC(C)(C)C[C@H]3C3=CCC5[C@@]6(C)C[C@H](O)[C@H](O[C@@H]7O[C@H](CO)[C@@H](O)[C@H](O)[C@H]7O)[C@](CO)(C(=O)O)C6CC[C@@]5(C)[C@]3(C)C[C@H]4O)OC[C@H](O)[C@@H]2O)[C@H](O)[C@H](O)[C@H]1O[C@@H]1OC[C@@H](O)[C@H](O[C@@H]2OC[C@](O)(CO)[C@H]2O)[C@H]1O (stereo not given in full)
inactive: outcome [1] inactive [at 9.52 µM] | activity change, negative = inhibition [2] -2.46% [at 9.73 µM] | activity change, negative = inhibition [3] 1.03% [at 11.6 µM] | activity change, negative = thiol reactive [4] 423% [at 11.5 µM] | activity, negative = inhibition [5] 2.55% [at 11.6 µM] | redox activity (% of DA3003) [6] 8.49% [at 11.5 µM]

COc1cc2nc(C3CC3)nc(N3CCN(c4ccccc4OC)CC3)c2cc1OC
inactive: Potency [1] | Potency [2] | Potency [3] | Potency [4] | Potency [5] | Potency [6]

CC(=O)OC1C(OC(=O)c2ccccc2)C2C(=C(C)CCC2(C)C)C23CCC(C)(C2)C(=O)CC13 (stereo not given)
inactive: Potency [1] | Potency [2] | Potency [3] | Potency [4] | Potency [5] | Potency [6]

CC(C)(O)c1ccc2c(c1)ncn2-c1cccc(-c2ccccc2C#N)c1
inactive: Potency [1] | Potency [2] | Potency [3] | Potency [4] | Potency [5] | Potency [6]

NS(=O)(=O)Nc1ncnc(OCCOc2ncc(Br)cn2)c1-c1ccc(Br)cc1
inactive: Potency [1] | Potency [2] | Potency [3] | Potency [4] | Potency [5] | Potency [6]

CC(=O)O[C@@H]1[C@@H](OC(C)=O)[C@H](C)O[C@@H](O[C@H]2[C@@H]3C=CO[C@@H](O[C@@H]4O[C@H](CO)[C@@H](O)[C@H](O)[C@H]4O)[C@@H]3[C@@]3(CO)O[C@@H]23)[C@@H]1OC(=O)/C=C/c1ccccc1
inactive: Potency [1] | Potency [2] | Potency [3] | Potency [4] | Potency [5] | Potency [6]

CC[C@H]1CN(c2nc(N)c(C(N)=O)nc2Cl)CCN1C1CCN(Cc2ccc(Cl)cc2)CC1
inactive: Potency [1] | Potency [2] | Potency [3] | Potency [4] | Potency [5] | Potency [6]

C/C=C/C1=CC2=C(CO1)C(=O)C(C)(OC(=O)c1c(C)cc(O)cc1OC)C(O)C2 (stereo not given)
inactive: Potency [1] | Potency [2] | Potency [3] | Potency [4] | Potency [5] | Potency [6]
